The panel holds about 79,000 compounds, 15% with a hit somewhere; the sample as a whole holds those more often. Values without a mark were called inactive. The source made the active and inactive calls. Cut-off read from the data, not from the text of the source: active = growth inhibition above about 70%; inactive = the rest.
Experiment: NCI Yeast Anticancer Drug Screen. Data for the rad14 strain (AID 159);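 note: 0% = growth of vehicle-treated control cultures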
Details: S. cerevisiae rad14 strain growth inhibition, active compounds read high
Procedure: Growth inhibition of yeast strains with defined genetic alterations is measured as a screen for potential anti-cancer activity. Selected strains with alterations in DNA damage repair or cell cycle control were exposed to compounds and growth inhibition was measured relative to vehicle treated controls. The strain used in this assay is rad14

Structure (SMILES)	growth inhibition (at 1.2 µM)	growth inhibition (at 3.7 µM)	growth inhibition (at 11.0 µM)	growth inhibition (at 33.0 µM)	growth inhibition (at 100.0 µM)
OC(c1ccc(Br)cc1)C(Cl)(Cl)Cl (stereo not given)	-23%	-16%	-7%	84% (active)	98% (active)
Cc1c2ccccc2cc2ccccc12	5%	21%	55%	99% (active)	99% (active)
C/C(=N\O)c1ccc2ccc3ccccc3c2c1	2%	12%	22%	41%	94% (active)
COC(=O)c1c(C)ccc2c(O)c3c(cc12)C(=O)c1c2c(cc(O)c1C3=O)C1(C)OC(C)(O2)C(O)C(N(C)C)C1O (stereo not given)	0%	18%	98% (active)	95% (active)	89% (active)
O=C(c1ccccc1)C1C(c2ccccc2[N+](=O)[O-])N1C1CCCCC1 (stereo not given)	-1%	3%	7%	13%	64%
COC(=O)C1=C(C(=O)OC)C2OC1c1cc3ccccc3cc12	18%	24%	66%	99% (active)	99% (active)
Nc1ccccc1C(=O)OCCc1ccccc1	-19%	-10%	-21%	-12%	97% (active)
O=[N+]([O-])c1ccc(N2CCC(CCCC3CCN(c4ccc([N+](=O)[O-])cc4[N+](=O)[O-])CC3)CC2)c([N+](=O)[O-])c1	-32%	-27%	-13%	-16%	19%
